Records with an inconclusive call do not appear. A number with no mark means an inactive call. The call rests on the fitted dose curve; in most records, active means well fitted cell-killing curve with a large enough effect; inconclusive means small, poorly fitted or top-dose-only effect; inactive means flat fitted curve, though single readings scatter.
Experiment: Cell Viability - LYMP2-009 (AID 968);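 further: 0% = DMSO alone and the full-kill end = tetraoctylammonium bromide at 92 µM; nearly all actives have a fitted effect of over 55% in size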
Details: LYMP2-009 lymphoblastoid cell viability; series mostly up to 92.2 µM; activity change, negative = viability loss: at the top concentration
Source text: NIH Chemical Genomics Center [NCGC]
NIH Molecular Libraries Screening Centers Network [MLSCN]
National Institutes of Environmental Health Sciences [NIEHS]
National Toxicology Program [NTP]
We have developed a 1536-well cell-based assay for quantitative high throughput screening (qHTS) against a number of cell lines to determine in vitro cytotoxicity of small molecules. This particular assay uses a human lymphoblastoid cell line (LYMP2-009) purchased from Coriell Institute for Medical Research.
NCGC Assay Protocol Summary:
The CellTiter-Glo luminescent cell viability assay (Promega) is a homogeneous method to measure the number of viable cells in culture. The end point readout of this assay is based on quantitation of intracellular ATP, an indicator of metabolic activity, using the luciferase reaction. Luciferase catalyzes the oxidation of beetle Luciferin to oxyluciferin and light in the presence of ATP. The luminescent signal is proportional to amount of ATP present.
Using the CellTiter-Glo luminescent cell viability assay, the amount of cellular ATP was measured in the lymphoblastoid cell line with complete culture medium following compound treatment for 24 hours. The assay was performed in opaque white Kalypsys 1536-well plates. In the screen, tetraoctylammonium bromide was used as positive control. Library compounds were measured for their ability to cause acute toxicity in the cell line, as reflected by a decrease in intracellular ATP levels, in a concentration-dependent manner. […] AC50 values were determined from concentration-response data modeled with the standard Hill equation.
qHTS protocol for CellTiter Glo lymphoblastoid cellular assay
[Step] [Parameter] [Value] [Description]
1. Reagent; 5 uL; 2500 lymphoblastoid cells/well
2. Time; 5 hr; 37 C incubation
4. Controls; 23 nL; Tetraoctylammonium bromide 6.4pM to 92 uM
5. Time; 24 hr; 37 C incubation
6. Reagent; 5 uL; CellTiter Glo reagent
7. Time; 30 min; Room Temperature
8. Detection; Luminescence; Viewlux plate reader
Keywords: cell viability, cytotoxicity, lymphoblastoid cell line, luminescence, NTPHTS, NTPHTS_NCGC, NIEHS, DSSTox, MLSMR, MLSCN, NIH Roadmap, qHTS, NCGC

| Compound | activity change, negative = viability loss [%] |
| --- | --- |
| O=C1OC(=O)c2cc([N+](=O)[O-])ccc21 | -0.191 |
| NC(=O)c1ccccc1[N+](=O)[O-] | -11.1 |
| O=C1OC(=O)c2c(Br)c(Br)c(Br)c(Br)c21 | 0.0857 |
| Nc1cccc(C(F)(F)F)c1 | -5.25 |
| CCC=O | 2.58 |
| CCCC(C)CO (stereo not given) | -8.27 |
| O=C(Cl)c1cccc([N+](=O)[O-])c1 | 0.721 |
| CC(C)C=O | 1.7 |
| CCCCCCCCC/C=C/CC1CC(=O)OC1=O (stereo not given) | -8.44 |
| O=C(O)c1cccc(Cl)c1Cl | -3.7 |
| O=[N+]([O-])c1ccc(NCCO)c(OCCO)c1 | -1.46 |
| CCOCCOCC | -3.68 |
| Nc1cccc([N+](=O)[O-])c1 | -3.53 |
| O=[N+]([O-])c1cccc(C(F)(F)F)c1 | -9.11 |
| CO[Si](CCCNCCC[Si](OC)(OC)OC)(OC)OC | -2.05 |
| CC(=O)OC(C)=O | -1.83 |
| CC(C)=CCl | -10.3 |
| C=C(C)C(=O)OCC(C)O (stereo not given) | -3.48 |
| O=C(O)c1ccccc1[N+](=O)[O-] | -12.3 |
| CCCCC(CC)COC(=O)CCCCC(=O)OCC(CC)CCCC (stereo not given) | -4.01 |

| Compound | activity change, negative = viability loss [%] |
| --- | --- |
| Cc1ccc(N(C)C)cc1 | -1.64 |
| COC(=O)CC#N | -2.86 |
| NC(=O)NC(N)=O | -2.19 |
| Cc1cc(C)cc(O)c1 | 3.4 |
| C[C@@H]1O[C@@H](O[C@@H]2[C@@H](O)[C@H](OCCc3ccc(O)c(O)c3)O[C@H](CO[C@@H]3O[C@H](CO)[C@@H](O)[C@H](O)[C@H]3O)[C@H]2OC(=O)/C=C/c2ccc(O)c(O)c2)[C@H](O)[C@H](O)[C@H]1O | -13.3 |
| CCOCCO | -7.01 |
| CCCCC(CC)COCC1CO1 (stereo not given) | -5.01 |
| O=C(O)c1ccc(CO)o1 | -28 |
| O=C1NC(=O)c2cc([N+](=O)[O-])ccc21 | -4.39 |
| Cc1cc(C(=O)O)ccc1[N+](=O)[O-] | 0.951 |
| COC(=O)CCCC(=O)OC | 4.97 |
| CC1(N)CCC(C(C)(C)N)CC1 (stereo not given) | -7.31 |
| CNC(=O)N(c1ccccc1)c1ccccc1 | -9.33 |
| CCCCCCCCN | -9.61 |
| O=C1CCCCC1 | 3.18 |
| CC(=O)CCc1ccccc1 | -8.78 |
| Cc1ccc2ncccc2c1 | -7.5 |
| Nc1cccc2c(=O)[nH][nH]c(=O)c12 | -5.6 |
| C=C(C)C(=O)OCCCCCC | -8.42 |
| C1CCOC1 | 3.06 |

Reference: PubChem BioAssay (NCATS)
